# Test results reported in the supplement of paper PMC8728848.
# Many of the other results were omitted from the sample, so the strongest signals are more common in it than they were.
# B1: CALR truncated at D342 (Homo sapiens) (protein)
# chain: EPAVYFKEQFLDGDGWTSRWIESKHKSDFGKFVLSSGKFYGDEEKDKGLQTSQDARFYALSASFEPFSNKGQTLVVQFTVKHEQNIDCGGGYVKLFPNSLDQTDMHGDSEYNIMFGPDICGPGTKKVHVIFNYKGKNVLINKDIRCKDDEFTHLYTLIVRPDNTYEVKIDNSQVESGSLEDDWDFLPPKKIKDPDASKPEDWDERAKIDDPTDSKPEDWDKPEHIPDPDAKKPEDWDEEMDGEWEPPVIQNPEYKGEWKPRQIDNPDYKGTWIHPEIDNPEYSPDPSIYAYDNFGVLGLDLWQVKSGTIFDNFLITNDEAYAEEFGNETWGVTKAAEKQMKD
# What was measured:
# Experiment in all cases: glycan array binding signal (z-score within array); higher = stronger binding
# Conditions in all cases: glycan notation: IUPAC condensed, linker removed
# Fuc(a1-2)Gal = target: Fuc(a1-2)Gal
# In short: (§1)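 Glycan array data were curated from 3228 arrays in the Consortium for Functional Glycomics database and kept only where the protein sequence was available. Glycan names were converted to IUPAC-condensed notation, and columns mapping to the same glycan were averaged. The binding signal is a within-array Z-score, averaged across arrays of the same protein sequence at different concentrations or buffers and across linkers. Negative Z-scores can be read as non-binding.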
# [1] = target: Fuc(a1-2)Gal(b1-3)GalNAc(b1-3)Gal(a1-4)Gal(b1-4)Glc
# In short: as §1
# [2] = target: Fuc(a1-2)Gal(b1-3)[Fuc(a1-4)]GlcNAc(b1-2)Man(a1-3)[Fuc(a1-2)Gal(b1-3)[Fuc(a1-4)]GlcNAc(b1-2)Man(a1-6)]Man(b1-4)GlcNAc(b1-4)GlcNAc
# In short: as §1
# [3] = target: Fuc(a1-2)Gal(b1-4)GlcNAc(b1-2)Man
# In short: as §1
# [4] = target: Fuc(a1-2)Gal(b1-4)GlcNAc(b1-2)[Fuc(a1-2)Gal(b1-4)GlcNAc(b1-4)]Man(a1-3)[Fuc(a1-2)Gal(b1-4)GlcNAc(b1-2)Man(a1-6)]Man(b1-4)GlcNAc(b1-4)GlcNAc
# In short: as §1
# [5] = target: Fuc(a1-2)Gal(b1-4)[Fuc(a1-3)]GlcNAc(b1-2)Man(a1-6)[Fuc(a1-2)Gal(b1-4)[Fuc(a1-3)]GlcNAc(b1-2)Man(a1-3)]Man(b1-4)GlcNAc(b1-4)[Fuc(a1-6)]GlcNAc
# In short: as §1
# [6] = target: Fuc(a1-2)Gal(b1-4)[Fuc(a1-3)]GlcNAc(b1-2)[Fuc(a1-2)Gal(b1-4)[Fuc(a1-3)]GlcNAc(b1-4)]Man(a1-3)[Fuc(a1-2)Gal(b1-4)[Fuc(a1-3)]GlcNAc(b1-2)Man(a1-6)]Man(b1-4)GlcNAc(b1-4)GlcNAc
# In short: as §1
# [7] = target: Fuc(a1-2)[Gal(a1-3)]Gal(b1-4)[Fuc(a1-3)]GlcNAc
# In short: as §1
# [8] = target: Gal(a1-3)Gal(b1-3)GlcNAc(b1-2)Man(a1-3)[Gal(a1-3)Gal(b1-3)GlcNAc(b1-2)Man(a1-6)]Man(b1-4)GlcNAc(b1-4)GlcNAc
# In short: as §1
# [9] = target: Gal(a1-3)Gal(b1-4)[Fuc(a1-3)]GlcNAc(b1-2)Man(a1-3)[Gal(a1-3)Gal(b1-4)[Fuc(a1-3)]GlcNAc(b1-2)Man(a1-6)]Man(b1-4)GlcNAc(b1-4)GlcNAc
# In short: as §1
# [10] = target: Gal(a1-4)Gal(b1-4)GlcNAc(b1-2)Man(a1-3)[Gal(a1-4)Gal(b1-4)GlcNAc(b1-2)Man(a1-6)]Man(b1-4)GlcNAc(b1-4)GlcNAc
# In short: as §1
# Gal(a1-4)GlcNAc = target: Gal(a1-4)GlcNAc
# In short: as §1
# [11] = target: Gal(b1-3)GlcNAc(b1-2)Man(a1-3)[Gal(b1-3)GlcNAc(b1-2)Man(a1-6)]Man(b1-4)GlcNAc(b1-4)GlcNAc
# In short: as §1
# [12] = target: Gal(b1-3)GlcNAc(b1-2)Man(a1-3)[GlcNAc(b1-4)][Gal(b1-3)GlcNAc(b1-2)Man(a1-6)]Man(b1-4)GlcNAc(b1-4)GlcNAc
# In short: as §1
# [13] = target: Gal(b1-3)GlcNAc(b1-2)[Gal(b1-3)GlcNAc(b1-6)]Man(a1-6)[Gal(b1-3)GlcNAc(b1-2)Man(a1-3)]Man(b1-4)GlcNAc(b1-4)GlcNAc
# In short: as §1
# [14] = target: Gal(b1-3)GlcNAc(b1-3)Gal(b1-4)Glc
# In short: as §1
# [15] = target: Gal(b1-3)GlcNAc(b1-3)GalNAc
# In short: as §1
# [16] = target: Gal(b1-3)[Fuc(a1-4)]GlcNAc(b1-2)Man(a1-3)[Gal(b1-3)[Fuc(a1-4)]GlcNAc(b1-2)Man(a1-6)]Man(b1-4)GlcNAc(b1-4)[Fuc(a1-6)]GlcNAc
# In short: as §1
# [17] = target: Gal(b1-3)[Fuc(a1-4)]GlcNAc(b1-3)Gal(b1-4)[Fuc(a1-3)]GlcNAc
# In short: as §1
# [18] = target: Gal(b1-3)[Fuc(a1-4)]GlcNAc(b1-6)GalNAc
# In short: as §1
# [19] = target: Gal(b1-3)[Neu5Ac(a2-6)]GalNAc
# In short: as §1
# [20] = target: Gal(b1-3)[Neu5Ac(b2-6)]GalNAc
# In short: as §1
# Gal(b1-4)Glc = target: Gal(b1-4)Glc
# In short: as §1
# [21] = target: Gal(b1-4)GlcNAc(b1-3)Gal(b1-3)GlcNAc
# In short: as §1
# Gal(b1-6)Gal = target: Gal(b1-6)Gal
# In short: as §1
# Gal3S6S(b1-4)GlcNAc = target: Gal3S6S(b1-4)GlcNAc
# In short: as §1
# Gal6S(b1-4)GlcNAc = target: Gal6S(b1-4)GlcNAc
# In short: as §1
# [22] = target: GalNAc(b1-3)Gal(a1-6)Gal(b1-4)Glc
# In short: as §1
# GalNAc3S(b1-4)GlcNAc = target: GalNAc3S(b1-4)GlcNAc
# In short: as §1
# Glc(a1-4)Glc = target: Glc(a1-4)Glc
# In short: as §1
# GlcA(b1-6)Gal = target: GlcA(b1-6)Gal
# In short: as §1
# [23] = target: GlcNAc(a1-3)Gal(b1-4)GlcNAc
# In short: as §1
# [24] = target: GlcNAc(a1-4)Gal(b1-4)GlcNAc(b1-3)Gal(b1-4)[Fuc(a1-3)]GlcNAc(b1-3)Gal(b1-4)[Fuc(a1-3)]GlcNAc
# In short: as §1
# [25] = target: GlcNAc(b1-2)Gal(b1-3)GalNAc
# In short: as §1
# [26] = target: GlcNAc(b1-2)[GlcNAc(b1-6)]Man(a1-6)[GlcNAc(b1-2)Man(a1-3)][GlcNAc(b1-4)]Man(b1-4)GlcNAc(b1-4)GlcNAc
# In short: as §1
# [27] = target: Man(a1-2)Man(a1-2)Man(a1-3)Man
# In short: as §1
# [28] = target: Man(a1-2)Man(a1-6)[Man(a1-3)]Man(a1-6)[Man(a1-2)Man(a1-2)Man(a1-3)]Man
# In short: as §1
# [29] = target: Man(a1-3)[Man(a1-6)]Man(a1-6)[Man(a1-3)]Man
# In short: as §1
# Man(a1-6)Man = target: Man(a1-6)Man
# In short: as §1
# [30] = target: Neu5Ac(a2-6)Gal(b1-4)GlcNAc(b1-2)Man(a1-3)[GlcNAc(b1-2)Man(a1-6)]Man(b1-4)GlcNAc(b1-4)GlcNAc
# In short: as §1
# [31] = target: Neu5Ac(a2-6)Gal(b1-4)GlcNAc(b1-2)Man(a1-6)[Gal(b1-4)GlcNAc(b1-2)Man(a1-3)]Man(b1-4)GlcNAc(b1-4)GlcNAc
# In short: as §1
# [32] = target: Neu5Ac(a2-6)Gal(b1-4)GlcNAc(b1-2)Man(a1-6)[GlcNAc(b1-2)Man(a1-3)]Man(b1-4)GlcNAc(b1-4)GlcNAc
# In short: as §1
# [33] = target: Neu5Ac(a2-6)Gal(b1-4)GlcNAc(b1-3)Gal(b1-4)[Fuc(a1-3)]GlcNAc(b1-3)Gal(b1-4)[Fuc(a1-3)]GlcNAc
# In short: as §1
# Neu5Ac(a2-6)GalNAc = target: Neu5Ac(a2-6)GalNAc
# In short: as §1
# [34] = target: Neu5Ac(a2-6)GlcNAc(b1-4)GlcNAc(b1-4)GlcNAc
# In short: as §1
# [35] = target: Neu5Ac(a2-8)Neu5Ac(a2-8)Neu5Ac(a2-3)[GalNAc(b1-4)]Gal(b1-4)Glc
# In short: as §1
binder,measurement,setting,value
B1,glycan array binding signal (z-score),Fuc(a1-2)Gal,-0.171
same,glycan array binding signal (z-score),[1],-0.373
same,glycan array binding signal (z-score),[2],3.18
same,glycan array binding signal (z-score),[3],-1.98
same,glycan array binding signal (z-score),[4],2.76
same,glycan array binding signal (z-score),[5],1.04
same,glycan array binding signal (z-score),[6],2.8
same,glycan array binding signal (z-score),[7],-0.484
same,glycan array binding signal (z-score),[8],0.21
same,glycan array binding signal (z-score),[9],2.73
same,glycan array binding signal (z-score),[10],0.225
same,glycan array binding signal (z-score),Gal(a1-4)GlcNAc,4.99
same,glycan array binding signal (z-score),[11],-0.863
same,glycan array binding signal (z-score),[12],-0.281
same,glycan array binding signal (z-score),[13],3.33
same,glycan array binding signal (z-score),[14],-0.183
same,glycan array binding signal (z-score),[15],-0.05
same,glycan array binding signal (z-score),[16],1.24
same,glycan array binding signal (z-score),[17],4.2
same,glycan array binding signal (z-score),[18],0.999
same,glycan array binding signal (z-score),[19],-0.241
same,glycan array binding signal (z-score),[20],0.075
same,glycan array binding signal (z-score),Gal(b1-4)Glc,-0.137
same,glycan array binding signal (z-score),[21],0.662
same,glycan array binding signal (z-score),Gal(b1-6)Gal,0.132
same,glycan array binding signal (z-score),Gal3S6S(b1-4)GlcNAc,0.029
same,glycan array binding signal (z-score),Gal6S(b1-4)GlcNAc,-1.33
same,glycan array binding signal (z-score),[22],-0.627
same,glycan array binding signal (z-score),GalNAc3S(b1-4)GlcNAc,1.07
same,glycan array binding signal (z-score),Glc(a1-4)Glc,-0.124
same,glycan array binding signal (z-score),GlcA(b1-6)Gal,1.96
same,glycan array binding signal (z-score),[23],-0.73
same,glycan array binding signal (z-score),[24],2.68
same,glycan array binding signal (z-score),[25],-0.975
same,glycan array binding signal (z-score),[26],-0.104
same,glycan array binding signal (z-score),[27],-0.176
same,glycan array binding signal (z-score),[28],3.6
same,glycan array binding signal (z-score),[29],-0.102
same,glycan array binding signal (z-score),Man(a1-6)Man,0.051
same,glycan array binding signal (z-score),[30],-0.321
same,glycan array binding signal (z-score),[31],3.22
same,glycan array binding signal (z-score),[32],-1.48
same,glycan array binding signal (z-score),[33],0.139
same,glycan array binding signal (z-score),Neu5Ac(a2-6)GalNAc,-0.893
same,glycan array binding signal (z-score),[34],0.867
same,glycan array binding signal (z-score),[35],-0.341
